From PubChem BioAssay (Tox21)
Results filed as inconclusive are left out. Activity calls are given as the source filed them. Unless noted, calls come from the whole dose curve; as a rule, active = well fitted curve in the direction sought with a large enough effect in the repeat runs; inconclusive = weak or mixed curves; inactive = no such curve, though single readings can be large; an effect the other way counts as inactive or inconclusive.

Legend:
[1] = qHTS assay to identify small molecule antagonists of the estrogen receptor alpha (ER-alpha) signaling pathway using the BG1 cell line in the presence of 0.1 nM 17-beta-estradiol - cell viability counter screen (AID 1259241); note: nearly all actives have a fitted effect of over 40% in size; note: potency is the fitted concentration of half-maximal effect
Outline: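 Cytotoxicity counter-screen: live-cell protease activity measured by fluorescence (30 min reagent step) in the same wells. Cells were VM7Luc4E2 with endogenous ER-alpha and ERE-driven luciferase, treated 22 hr at 37C alongside 0.1 nM 17beta-estradiol final.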

[2] = qHTS assay to identify small molecule antagonists of the androgen receptor (AR) signaling pathway using the MDA cell line in the presence of 0.5 nM R1881 - cell viability counter screen (AID 1259242); note: nearly all actives have a fitted effect of over 45% in size; note: potency is the fitted concentration of half-maximal effect
Outline: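 MDA-kb2 cells (MMTV-luciferase, AR/GR responsive) were treated with compounds plus 0.5 nM R1881 (final) for 16 hr at 37C, 0% CO2. Viability was then read in the same wells as live-cell protease fluorescence (CellTiter-Fluor, 30 min).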

[3] = target: Androgen receptor (Homo sapiens) (UniProt P10275); assay: qHTS assay to identify small molecule antagonists of the androgen receptor (AR) signaling pathway using the MDA cell line in the presence of 0.5 nM R1881 (AID 1259243); note: nearly all actives have a fitted effect of over 50% in size; note: potency is the fitted concentration of half-maximal effect
Sequence of Androgen receptor (Homo sapiens) (P10275 whole entry, looked up): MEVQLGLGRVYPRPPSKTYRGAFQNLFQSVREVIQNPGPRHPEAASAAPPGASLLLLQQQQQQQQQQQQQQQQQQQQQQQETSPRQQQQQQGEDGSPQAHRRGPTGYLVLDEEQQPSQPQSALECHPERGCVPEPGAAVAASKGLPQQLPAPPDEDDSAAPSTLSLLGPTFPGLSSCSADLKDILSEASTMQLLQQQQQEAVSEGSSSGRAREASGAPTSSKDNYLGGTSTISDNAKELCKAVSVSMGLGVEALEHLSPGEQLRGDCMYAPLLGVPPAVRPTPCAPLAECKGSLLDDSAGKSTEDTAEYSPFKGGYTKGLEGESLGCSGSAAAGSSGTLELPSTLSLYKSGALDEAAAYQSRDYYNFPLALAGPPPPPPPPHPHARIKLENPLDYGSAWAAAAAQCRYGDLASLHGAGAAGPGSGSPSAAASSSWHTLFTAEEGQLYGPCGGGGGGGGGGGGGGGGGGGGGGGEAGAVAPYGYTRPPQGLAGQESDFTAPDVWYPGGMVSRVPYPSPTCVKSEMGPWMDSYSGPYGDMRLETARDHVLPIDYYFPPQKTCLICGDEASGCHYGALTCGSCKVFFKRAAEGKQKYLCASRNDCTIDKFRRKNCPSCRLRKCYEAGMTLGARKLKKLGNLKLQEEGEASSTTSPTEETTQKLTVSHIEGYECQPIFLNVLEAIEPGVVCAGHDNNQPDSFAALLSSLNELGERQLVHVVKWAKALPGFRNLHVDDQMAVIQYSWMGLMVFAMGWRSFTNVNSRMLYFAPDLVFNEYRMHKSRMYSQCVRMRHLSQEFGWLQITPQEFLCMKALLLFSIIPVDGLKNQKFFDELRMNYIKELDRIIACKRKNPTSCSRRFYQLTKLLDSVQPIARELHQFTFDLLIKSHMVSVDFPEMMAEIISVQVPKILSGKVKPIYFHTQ
Outline: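 MDA-kb2 cells (MMTV-luciferase, responsive to AR and GR) at 3,000/well, rested 5 h at 37C, 0% CO2, then given compounds plus 0.5 nM R1881 (final) for 16 hr. Luciferase read with ONE-Glo after 30 min at room temperature.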

[4] = target: Estrogen receptor (Homo sapiens) (UniProt P03372); assay: qHTS assay to identify small molecule antagonists of the estrogen receptor alpha (ER-alpha) signaling pathway using the BG1 cell line in the presence of 0.1 nM 17-beta-estradiol (AID 1259244); note: nearly all actives have a fitted effect of over 50% in size; note: potency is the fitted concentration of half-maximal effect
Sequence of Estrogen receptor (Homo sapiens) (P03372 whole entry, looked up): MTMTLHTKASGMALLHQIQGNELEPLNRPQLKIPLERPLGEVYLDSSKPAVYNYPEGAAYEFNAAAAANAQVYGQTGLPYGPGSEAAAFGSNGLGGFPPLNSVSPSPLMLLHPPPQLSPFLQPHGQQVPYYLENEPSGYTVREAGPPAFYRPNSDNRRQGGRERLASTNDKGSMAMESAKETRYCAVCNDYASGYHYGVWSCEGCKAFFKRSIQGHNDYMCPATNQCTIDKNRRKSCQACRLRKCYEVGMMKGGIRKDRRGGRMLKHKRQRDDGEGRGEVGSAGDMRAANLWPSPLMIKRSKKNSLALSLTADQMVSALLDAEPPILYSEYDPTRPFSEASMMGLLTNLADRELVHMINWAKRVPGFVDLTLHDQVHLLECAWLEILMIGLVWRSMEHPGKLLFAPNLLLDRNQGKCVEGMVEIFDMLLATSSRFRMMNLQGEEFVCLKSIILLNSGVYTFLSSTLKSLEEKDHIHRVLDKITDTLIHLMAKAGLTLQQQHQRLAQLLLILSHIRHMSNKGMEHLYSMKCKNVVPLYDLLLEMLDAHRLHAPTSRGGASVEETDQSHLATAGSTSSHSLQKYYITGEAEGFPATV
Outline: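 VM7Luc4E2 cells (endogenous full-length ER-alpha, 4×ERE-luciferase), kept 5 days in phenol red-free, charcoal-stripped FBS medium; 4,000 cells/well. Compounds added with 0.1 nM (final) 17beta-estradiol, 22 hr at 37C; luminescence read with ONE-Glo after 30 min.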

[5] = qHTS assay to identify small molecule HDAC inhibitors (AID 1259364); note: nearly all actives have a fitted effect of over 45% in size; note: potency is the fitted concentration of half-maximal effect
Outline: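 Wild-type HCT-116 cells, plated overnight at 37 C, exposed to compounds 2 hr at 37 C; luminogenic HDAC-Glo substrate then added 30 min at room temperature. Luminescence reports relative endogenous class I/II HDAC activity.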

[6] = qHTS assay to identify small molecule agonists of the sonic hedgehog signaling (Shh) pathway - cell viability counter screen (AID 1259366); note: nearly all actives have a fitted effect of over 50% in size; note: potency is the fitted concentration of half-maximal effect
Outline: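 Cytotoxicity counter screen: CellTiter-Fluor reagent added after 23 h compound exposure, then 1 h at 37C and fluorescence read. Cells were 3T3 Gli1-Luc, seeded 2,000 per well and dosed 4 h post-plating.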

[7] = qHTS assay to identify small molecule antagonists of the sonic hedgehog signaling (Shh) pathway - cell viability counter screen (AID 1259367); note: nearly all actives have a fitted effect of over 55% in size; note: potency is the fitted concentration of half-maximal effect
Outline: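 Cells: 3T3 Gli1-Luc, 2,000/well, 4 hr pre-incubation. Compounds in DMSO, then conditioned medium. Incubation 24 hr, 37C, 5% CO2. CellTiter-Fluor at 23 hr, 1 hr, fluorescence.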

[8] = qHTS assay to identify small molecule agonists of the sonic hedgehog signaling (Shh) pathway (AID 1259368; calls by dose curve;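 note: NIH/3T3-derived 3T3Gli1-Luc cells carrying a stable Gli1-driven firefly luciferase reporter; series mostly up to about 92 µM; nearly all actives have a fitted effect of over 15% in size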)
Outline: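 NIH/3T3-derived 3T3Gli1-Luc cells with stably integrated Gli1-driven firefly luciferase, 2,000 cells/well, compounds added after 4 hr. Incubated 24 hr at 37C, 5% CO2; luminescence read after 30 min with luciferase reagent at room temperature.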

[9] = qHTS assay to identify small molecule antagonists of the sonic hedgehog signaling (Shh) pathway (AID 1259369; calls by dose curve; note: nearly all actives have a fitted effect of over 45% in size; note: potency is the fitted concentration of half-maximal effect)
Outline: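 NIH/3T3-derived Gli1-Luc reporter cells plated 4 h, dosed with compound, then stimulated with conditioned medium for 24 h at 37 C. Firefly luciferase luminescence read after 30 min with detection reagent at room temperature.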

[10] = qHTS assay to identify small molecule HDAC inhibitors - cell viability counter screen (AID 1259365); note: nearly all actives have a fitted effect of over 50% in size; note: potency is the fitted concentration of half-maximal effect
Outline: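 CellTiter-Glo luminescence (30 min, room temperature) reported viability after a 2 h compound exposure at 37 C. Cells: wild-type HCT-116, 1,500 per well, seeded the night before.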

Measured: Potency

O=[N+]([O-])c1cc(Cl)ccc1Cl
not listed: [10]
inactive: all other assays above

CCOC(=O)C1(c2ccccc2)CCN(CCC(C#N)(c2ccccc2)c2ccccc2)CC1
active: [3] 29.8 µM
not listed: [9] | [10]
inactive: all other assays above

N#CC(Cl)Cl
not listed: [4] | [9]
inactive: all other assays above

COP(=S)(OC)Oc1cc(Cl)c(Br)cc1Cl
active: [3] 54.5 µM
not listed: [4] | [9]
inactive: all other assays above

CCC(C)(C)C(=O)OC1=C(c2ccc(Cl)cc2Cl)C(=O)OC12CCCCC2
not listed: [9] | [10]
inactive: all other assays above

ClC1=C(Cl)[C@]2(Cl)[C@@H]3[C@@H](Cl)[C@@H](Cl)C[C@@H]3[C@@]1(Cl)C2(Cl)Cl
inactive: all assays above

CCc1ccccc1C
inactive: all assays above

O=C(CCl)Nc1ccccc1
inactive: [5] | [8] | [9]
active: [1] 61.1 µM | [2] 61.1 µM | [3] 48.6 µM | [4] 61.1 µM | [6] 12.2 µM | [7] 27.3 µM

COC(=O)N(C(=O)N1CO[C@@]2(C(=O)OC)Cc3cc(Cl)ccc3C2=N1)c1ccc(OC(F)(F)F)cc1
active: [3] 23.5 µM
not listed: [4] | [9]
inactive: all other assays above

[CH3][Hg][Cl]
inactive: [1] | [4] | [8]
active: [2] 21.6 µM | [3] 19.3 µM | [5] 27.2 µM | [6] 4.84 µM | [7] 68.4 µM

O=C1C=CC(=O)c2ccccc21
active: [1] 19.3 µM | [2] 30.6 µM | [3] 19.3 µM | [4] 10.9 µM | [10] 48.6 µM | [6] 12.2 µM | [7] 15.4 µM | [9] 4.33 µM
inactive: [8]

O=C(NC(=O)c1c(F)cccc1F)Nc1cc(Cl)c(OC(F)(F)C(F)F)c(Cl)c1
inactive: all assays above

C[As+](C)(C)CC(=O)[O-]
not listed: [5] | [7]
inactive: all other assays above

CC(=O)c1ccc(-c2ccccc2)cc1
active: [3] 19.3 µM | [5] 24.3 µM
inactive: all other assays above

Cc1ccc(C(=O)Cl)cc1
not listed: [4] | [5]
inactive: all other assays above

SCc1ccco1
active: [9] 61.1 µM
not listed: [3]
inactive: all other assays above

CCCSP(=O)(OCC)SCCC
not listed: [4]
inactive: all other assays above

CC(=O)C(Cl)(Cl)Cl
inactive: [5] | [10] | [8]
active: [1] 20.9 µM | [2] 14.8 µM | [3] 9.35 µM | [6] 20.9 µM | [7] 16.6 µM | [9] 5.9 µM

CC(C)CCCCCCCOP(=O)(Oc1ccccc1)Oc1ccccc1
not listed: [3] | [9]
inactive: all other assays above

CCCCCCCCCCCCBr
not listed: [3]
inactive: all other assays above

C=CC(=O)OCC(COC(=O)C=C)(COC(=O)C=C)COC(=O)C=C
inactive: [5] | [8]
active: [1] 19.3 µM | [2] 13.7 µM | [3] 4.33 µM | [6] 5.45 µM | [7] 7.7 µM

C[C@@H](Oc1ccc(Cl)cc1Cl)C(=O)O
not listed: [3] | [9]
inactive: all other assays above

CC(C)(COCC1CO1)COCC1CO1 (stereo not given)
not listed: [3] | [9]
inactive: all other assays above

C[C@]12Cc3nonc3C[C@@H]1CC[C@@H]1[C@@H]2CC[C@@]2(C)[C@H]1CC[C@]2(C)O
active: [3] 21.1 µM
not listed: [4] | [6] | [9]
inactive: all other assays above
